Test results reported in the antibiotic and cytotoxicity screens of Wong et al. (2023).
The whole screen tested about 39,000 compounds, of which about 3,300 (8.5%) were called active. What follows is part of a selection rich in actives, with near analogues and random picks from the rest.

System: HepG2
Assay: cytotoxicity call (relative viability < 0.9)
Conditions: 10 µM

| Structure (SMILES) | cytotoxicity call |
| --- | --- |
| C[C@H](CO)N1C[C@H](C)[C@@H](CN(C)Cc2ccc(C(=O)Nc3ccccc3N)cc2)OCCCC[C@H](C)Oc2ccc(N(C)C)cc2C1=O | inactive |
| CC(C)c1cn(CC[C@@H]2CC[C@H](N)[C@@H](CO)O2)nn1 | inactive |
| C[C@H](CO)N1C[C@H](C)[C@H](CN(C)S(=O)(=O)c2cccs2)Oc2ccc(NC(=O)CCN3CCOCC3)cc2CC1=O | inactive |
| COc1ccc([C@@H]([C@H](Cc2ccccc2)OC(C)=O)N2C[C@H]3[C@H]([C@@H](OC(C)=O)c4ccccc4)ON(C)[C@H]3[C@@H]2Cc2ccccc2)cc1 | active |
| O=c1c(O)c(-c2ccc(O)cc2)oc2ccccc12 | active |
| C[C@H]1CN([C@@H](C)CO)C(=O)c2cccc(NC(=O)C3CCCCC3)c2O[C@@H]1CN(C)Cc1ccc(C(=O)Nc2ccccc2N)cc1 | inactive |
| C[C@@H]1CN([C@@H](C)CO)C(=O)c2cc(C#C[C@@H](C)O)cnc2O[C@@H]1CN(C)C(=O)CN1CCOCC1 | inactive |
| C[C@@H]1CN([C@H](C)CO)S(=O)(=O)c2ccc(C#CCN(C)C)cc2O[C@H]1CN(C)C(=O)CN(C)C | inactive |
| C[C@H]1CN([C@@H](C)CO)C(=O)c2cc(NC(=O)Cn3cnnn3)ccc2O[C@H]1CN(C)Cc1ccccc1 | inactive |
| CN1C(=O)c2cc(NC(=O)Cc3cccs3)ccc2OC[C@H]2O[C@@H](CC(=O)NCc3ccc(-c4ccccc4)cc3)CC[C@@H]21 | inactive |
| Cc1ccc(-c2csc(-c3ccc(CN)cc3)n2)cc1 | inactive |
| C[C@@H]1CN([C@H](C)CO)C(=O)Cc2cc(NC(=O)CCN3CCOCC3)ccc2O[C@@H]1CN(C)Cc1ccncc1 | inactive |
| CCn1nnnc1NCc1cccn1C | inactive |
| Nc1ncnc2c1CCC2 | inactive |
| C[C@H]1CCCCO[C@H](CN(C)Cc2ccc(C(F)(F)F)cc2)[C@@H](C)CN([C@@H](C)CO)C(=O)c2cc(NC(=O)Cc3ccccc3)ccc2O1 | active |
| Nc1nc2c(ncn2COCCO)c(=O)[nH]1 | inactive |
| C[C@H](CO)N1C[C@H](C)[C@@H](CN(C)Cc2ccc3c(c2)OCO3)OCCCC[C@H](C)Oc2ccc(NC(=O)C3CCCCC3)cc2C1=O | inactive |
| COc1cccc(NC(=O)N[C@H]2C=C[C@@H](CC(=O)N3CCN(C)CC3)O[C@H]2CO)c1 | inactive |
| C[C@H](O)C#Cc1ccc2c(c1)O[C@@H](CN(C)C(=O)C1CCCCC1)[C@@H](C)CN([C@@H](C)CO)S2(=O)=O | inactive |
| C[C@@H]1CN([C@H](C)CO)C(=O)c2cc(NS(=O)(=O)c3cccs3)ccc2O[C@H]1CN(C)Cc1ccc(Oc2ccccc2)cc1 | inactive |
| C[C@@H]1CN([C@H](C)CO)C(=O)c2cc(NC(=O)Nc3ccc(C(F)(F)F)cc3)ccc2O[C@@H](C)CCCCO[C@@H]1CN(C)C(=O)C1CCCCC1 | active |
| COc1ccc2nc(S(=O)Cc3ncc(C)c(OC)c3C)[nH]c2c1 (centres undefined) | inactive |

| Structure (SMILES) | cytotoxicity call |
| --- | --- |
| COc1ccc(CN(C)C[C@H]2OCCCC[C@H](C)Oc3ccc(NC(=O)Nc4ccc5c(c4)OCO5)cc3C(=O)N([C@@H](C)CO)C[C@H]2C)cc1 | active |
| C[C@@H]1CN([C@@H](C)CO)C(=O)c2cc(NC(=O)Cc3cn(C)c4ccccc34)ccc2O[C@@H]1CN(C)S(=O)(=O)c1cn(C)cn1 | inactive |
| C[C@H]1CN([C@@H](C)CO)C(=O)Cc2cc(NC(=O)C3CCCCC3)ccc2O[C@H]1CN(C)Cc1ccc(C(F)(F)F)cc1 | inactive |
| COc1ccc(C(C)=O)c(O)c1 | inactive |
| CC(C)NC(=O)N(C)C[C@@H]1OCCCC[C@H](C)Oc2ccc(NC(=O)Nc3ccc(F)cc3)cc2C(=O)N([C@@H](C)CO)C[C@H]1C | inactive |
| COc1ccc(S(=O)(=O)Nc2ccc3c(c2)CC(=O)N([C@@H](C)CO)C[C@@H](C)[C@H](CN(C)Cc2ccc(-c4ccccc4)cc2)O3)cc1 | active |
| CN1CCN(C(=O)C[C@H]2CC[C@H]3[C@@H](COC[C@H](O)CN3Cc3ccc(Oc4ccccc4)cc3)O2)CC1 | inactive |
| COc1ccc(NC(=O)Nc2cccc3c2O[C@H](CN(C)S(C)(=O)=O)[C@@H](C)CN([C@H](C)CO)C3=O)cc1 | inactive |
| Cc1noc(C)c1S(=O)(=O)Nc1ccc2c(c1)CC(=O)N([C@H](C)CO)C[C@@H](C)[C@H](CN(C)Cc1ccc(-c3ccccc3)cc1)O2 | inactive |
| Cc1ccc(S(=O)(=O)Nc2ccc3c(c2)C(=O)N([C@H](C)CO)C[C@H](C)[C@@H](CN(C)C(=O)Nc2ccc(C(F)(F)F)cc2)OCCCC[C@H](C)O3)cc1 | inactive |
| CCS(=O)(=O)N1CC[C@]2(CC1)CN([C@H](CO)c1c2c2ccc(cc2n1C)OC)C(=O)Nc1c(noc1C)C | inactive |
| CO[C@H]1CN(C)C(=O)c2cc(NC(=O)Nc3ccccc3)ccc2OC[C@@H](C)N(C(=O)CN(C)C)C[C@H]1C | inactive |
| C[C@@H]1CCCCO[C@H](CN(C)C(=O)Nc2ccc(F)cc2)[C@@H](C)CN([C@H](C)CO)C(=O)c2cc(NS(=O)(=O)c3cccs3)ccc2O1 | inactive |
| Cc1cc(O)c(-c2ccc([C@@H](C)CN)cc2)c2c1[nH]c(=O)c1sccc12 | active |
| COC1=C(N)C(=O)c2nc(-c3nc(C(=O)O)c(C)c(-c4ccc(OC)c(OC)c4O)c3N)ccc2C1=O | active |
| C[C@@H]1CCCCO[C@H](CN(C)C(=O)c2ccccc2)[C@@H](C)CN([C@@H](C)CO)C(=O)c2cc(NC(=O)Nc3ccc4c(c3)OCO4)ccc2O1 | inactive |
| C[C@@H]1CCCCO[C@H](CN(C)Cc2ccncc2)[C@H](C)CN([C@@H](C)CO)C(=O)c2cc(NC(=O)Nc3cccc4ccccc34)ccc2O1 | active |
| COc1cccc(-c2ccc3c(c2)O[C@H](CN(C)C(=O)C2CCOCC2)[C@@H](C)CN([C@@H](C)CO)S3(=O)=O)c1 | inactive |
| CO[C@@H]1CN(C)C(=O)c2cc(NC(=O)Nc3cccc(F)c3)ccc2OC[C@@H](C)N(C(=O)Nc2c(C)noc2C)C[C@H]1C | inactive |
| Cc1noc(C)c1NC(=O)Nc1ccc2c(c1)C(=O)N([C@@H](C)CO)C[C@H](C)[C@H](CN(C)CC1CCCCC1)OCCCC[C@@H](C)O2 | inactive |
| C#CCCCCCCCCCCC[C@H](O)C[C@H](O)COC(C)=O.C=CCCCCCCCCCCC[C@H](O)C[C@H](O)COC(C)=O | inactive |
| C[C@@H]1CN([C@@H](C)CO)C(=O)c2cc(C#CCN(C)C)cnc2O[C@H]1CN(C)Cc1cccc(C(=O)O)c1 | inactive |
